Results from PubChem BioAssay AID1159580 (chemical genetic matrix, 2015).
The whole screen tested about 5,500 compounds, of which about 2,000 (36%) were called active. Another 18% or so got no clear call; they are omitted. Cut-off read from the data, not from the text of the source: active = normalized growth mostly below about 0.91 (no sharp cut-off); inconclusive = no clear call, values can overlap the other calls; inactive = mostly above about 0.92. Some of the results follow.

Test: chemical genetic growth profiling, strain panel (AID 1159580);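 note: tested at 20 µM; growth read once vehicle control cultures reached saturation at 30 °C; 1 = growth at the plate median or of vehicle wells; lower values mean less growth of the strain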
Settings: S. cerevisiae deletion strains, growth OD

Measured: normalized growth

CC(CC(C(N)=O)(c1ccccc1)c1ccccc1)N(C)C (stereo not given)
inactive: locus YAL021C, strain ccr4, stronger effect = lower value 0.952 | locus YAL026C, strain drs2, stronger effect = lower value 0.977 | locus YAL030W, strain snc1, stronger effect = lower value 0.996 | locus YBL061C, strain skt5, stronger effect = lower value 0.983 | locus YBR009C, strain hhf1, stronger effect = lower value 0.988 | locus YBR023C, strain chs3, stronger effect = lower value 0.949 | locus YBR171W, strain sec66, stronger effect = lower value 0.967 | locus YBR231C, strain swc5, stronger effect = lower value 0.994 | locus YBR279W, strain paf1, stronger effect = lower value 0.995 | locus YCL011C, strain gbp2, stronger effect = lower value 0.963 | locus YCL016C, strain dcc1, stronger effect = lower value 0.989 | locus YCL061C, strain MRC1, stronger effect = lower value 0.981 | locus YCL069W, strain vba3, stronger effect = lower value 0.976 | locus YCR088W, strain abp1, stronger effect = lower value 0.973 | locus YDL005C, strain med2, stronger effect = lower value 0.989 | locus YDL040C, strain nat1, stronger effect = lower value 0.996 | locus YDR001C, strain nth1, stronger effect = lower value 0.974 | locus YDR069C, strain doa4, stronger effect = lower value 0.973 | locus YDR137W, strain rgp1, stronger effect = lower value 0.968 | locus YDR159W, strain sac3, stronger effect = lower value 0.981 | locus YDR195W, strain ref2 0.981 | locus YDR297W, strain sur2, stronger effect = lower value 0.983 | locus YDR334W, strain swr1, stronger effect = lower value 0.942 | locus YDR335W, strain msn5, stronger effect = lower value 0.978 | locus YDR392W, strain spt3, stronger effect = lower value 0.958 | locus YEL003W, strain gim4, stronger effect = lower value 0.982 | locus YEL037C, strain rad23, stronger effect = lower value 0.939 | locus YEL061C, strain CIN8 (second series), stronger effect = lower value 0.982 | locus YER015W, strain faa2, stronger effect = lower value 1.01 | locus YER016W, strain bim1, stronger effect = lower value 0.982 | locus YER111C, strain swi4, stronger effect = lower value 0.994 | locus YER155C, strain BEM2 (second series), stronger effect = lower value 0.985 | locus YFR010W, strain ubp6, stronger effect = lower value 0.964 | locus YGL167C, strain pmr1, stronger effect = lower value 0.988 | locus YGL173C, strain kem1, stronger effect = lower value 0.975 | locus YGL227W, strain vid30, stronger effect = lower value 0.989 | locus YGL240W, strain doc1, stronger effect = lower value 0.981 | locus YGL253W, strain hxk2, stronger effect = lower value 0.937 | locus YHR013C, strain ard1, stronger effect = lower value 0.951 | locus YHR027C, strain rpn1, stronger effect = lower value 0.978 | locus YHR030C, strain SLT2, stronger effect = lower value 1.02 | locus YHR079C, strain IRE1, stronger effect = lower value 1.02 | locus YHR142W, strain chs7, stronger effect = lower value 0.957 | locus YJL092W, strain hpr5, stronger effect = lower value 0.969 | locus YJL095W, strain BCK1 (second series), stronger effect = lower value 0.983 | locus YJL095W, strain BCK1, stronger effect = lower value 0.992 | locus YJL115W, strain asf1, stronger effect = lower value 0.962 | locus YJL129C, strain trk1, stronger effect = lower value 0.952 | locus YJL154C, strain vps35, stronger effect = lower value 0.984 | locus YJL164C, strain tpk1, stronger effect = lower value 0.974 | locus YJL166W, strain qcr8, stronger effect = lower value 0.987 | locus YJL187C, strain SWE1, stronger effect = lower value 0.984 | locus YJR066W, strain TOR1, stronger effect = lower value 0.969 | locus YKL160W, strain elf1, stronger effect = lower value 0.978 | locus YKR026C, strain gcn3, stronger effect = lower value 0.979 | locus YKR091W, strain srl3, stronger effect = lower value 0.987 | locus YLL001W, strain dnm1, stronger effect = lower value 0.994 | locus YLL026W, stronger effect = lower value 0.986 | locus YLL041C, strain sdh2, stronger effect = lower value 0.979 | locus YLR027C, strain aat2, stronger effect = lower value 0.989 | locus YLR113W, strain HOG1, stronger effect = lower value 0.999 | locus YLR221C, strain rsa3, stronger effect = lower value 0.979 | locus YLR258W, strain gsy2, stronger effect = lower value 0.978 | locus YLR262C, strain YPT6 (second series), stronger effect = lower value 0.977 | locus YLR320W, strain mms22, stronger effect = lower value 0.992 | locus YLR342W, strain FKS1, stronger effect = lower value 0.986 | locus YLR357W, strain rsc2, stronger effect = lower value 0.992 | locus YLR370C, strain arc18, stronger effect = lower value 0.984 | locus YLR384C, strain iki3, stronger effect = lower value 0.994 | locus YML120C, strain ndi1, stronger effect = lower value 0.97 | locus YMR058W, strain fet3, stronger effect = lower value 0.967 | locus YMR125W, strain sto1, stronger effect = lower value 0.995 | locus YMR129W, stronger effect = lower value 0.972 | locus YMR205C, strain PFK2, stronger effect = lower value 0.965 | locus YMR231W, strain pep5, stronger effect = lower value 0.983 | locus YNL071W, strain lat1, stronger effect = lower value 0.979 | locus YNL183C, strain NPR1, stronger effect = lower value 0.973 | locus YNL209W, strain ssb2, stronger effect = lower value 0.983 | locus YNL248C, strain rpa49, stronger effect = lower value 0.941 | locus YNL322C, strain KRE1 (second series), stronger effect = lower value 0.983 | locus YNR049C, strain mso1, stronger effect = lower value 0.976 | locus YOR001W, strain rrp6, stronger effect = lower value 0.959 | locus YOR070C, strain gyp1, stronger effect = lower value 0.99 | locus YOR080W, strain dia2, stronger effect = lower value 0.971 | locus YOR083W, strain WHI5, stronger effect = lower value 0.973 | locus YOR106W, strain vam3, stronger effect = lower value 0.982 | locus YOR231W, strain MKK1, stronger effect = lower value 1.04 | locus YOR265W, strain rbl2, stronger effect = lower value 0.991 | locus YOR270C, strain vph1, stronger effect = lower value 0.954 | locus YOR290C, strain snf2, stronger effect = lower value 0.988 | locus YPL051W, strain arl3, stronger effect = lower value 0.996 | locus YPL078C, strain atp4, stronger effect = lower value 0.94 | locus YPL106C, strain sse1, stronger effect = lower value 0.968 | locus YPL240C, strain hsp82, stronger effect = lower value 0.967 | locus YPL256C, strain CLN2, stronger effect = lower value 1.03
